In PubChem BioAssay (Tox21):
Where “and” joins values, the source holds several entries; their conditions need not be identical. Identical values can stand only once. More than one record can exist for a structure, and the calls need not agree. Calls of active or inactive are those of the source. Unless noted, the call rests on the fitted dose curve; in most records, active means well fitted curve in the direction sought with a large enough effect in the repeat runs; inconclusive means weak or mixed curves; inactive means no such curve, though single readings can be large; an effect the other way counts as inactive or inconclusive.

Key:
[1] = qHTS assay to identify small molecule antagonists of the thyroid receptor (TR) signaling pathway - cell viability counter screen (AID 743064); further: nearly all actives have a fitted effect of over 50% in size; further: potency means the concentration at half of the fitted maximal effect
Procedure, shortened: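 In rat pituitary GH3.TRE-Luc reporter cells co-exposed to compound and 1 nM T3 for 23.5 h, cytotoxicity was assessed with CellTiter-Fluor in the same wells, read by fluorescence.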

[2] = qHTS assay to identify small molecule antagonists of the estrogen receptor alpha (ER-alpha) signaling pathway - cell viability counter screen (AID 743074; calls by dose curve; further: nearly all actives have a fitted effect of over 45% in size)
[3] = qHTS assay to identify small molecule antagonists of the estrogen receptor alpha (ER-alpha) signaling pathway using the BG1 cell line - cell viability counter screen (AID 743081);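 further: compound given together with 17beta-estradiol as the ER stimulus; series mostly up to about 70 µM; nearly all actives have a fitted effect of over 45% in size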
Aromatase (Homo sapiens) = Aromatase (Homo sapiens) (UniProt P11511); assay: qHTS assay to identify aromatase inhibitors (AID 743083); further: nearly all actives have a fitted effect of over 55% in size; further: potency means the concentration at half of the fitted maximal effect
Chain of Aromatase (Homo sapiens) (P11511 whole entry, looked up): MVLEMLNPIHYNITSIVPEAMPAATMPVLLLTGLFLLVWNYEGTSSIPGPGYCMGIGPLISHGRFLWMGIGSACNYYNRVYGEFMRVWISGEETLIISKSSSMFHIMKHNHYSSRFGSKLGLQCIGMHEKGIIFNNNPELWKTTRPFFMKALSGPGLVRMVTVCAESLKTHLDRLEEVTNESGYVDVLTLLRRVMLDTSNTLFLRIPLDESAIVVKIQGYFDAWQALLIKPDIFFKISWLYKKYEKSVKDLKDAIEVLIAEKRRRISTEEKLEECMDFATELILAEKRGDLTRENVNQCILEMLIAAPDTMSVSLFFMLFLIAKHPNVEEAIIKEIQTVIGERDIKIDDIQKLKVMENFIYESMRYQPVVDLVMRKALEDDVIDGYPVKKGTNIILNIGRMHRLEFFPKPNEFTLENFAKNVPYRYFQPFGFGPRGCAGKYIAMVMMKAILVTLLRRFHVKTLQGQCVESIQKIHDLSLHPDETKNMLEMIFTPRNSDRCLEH

[4] = tested on: thyroid hormone receptor (rat, GH3 cells); assay: qHTS assay to identify small molecule agonists of the thyroid receptor (TR) signaling pathway (AID 743066; calls by dose curve)
[5] = molecular target: Estrogen receptor (Homo sapiens) (UniProt P03372); assay: qHTS assay to identify small molecule antagonists of the estrogen receptor alpha (ER-alpha) signaling pathway (AID 743069; active means well fitted curve in the direction sought with a large enough effect in the signal ratio in the repeat runs, not every such curve was filed as active; inconclusive means weak or mixed curves, or effect the other way; inactive means no such curve, though single readings can be large or run the other way; the % refers to the signal ratio; further: potency means the concentration at half of the fitted maximal effect)
Chain of Estrogen receptor (Homo sapiens) (P03372 whole entry, looked up): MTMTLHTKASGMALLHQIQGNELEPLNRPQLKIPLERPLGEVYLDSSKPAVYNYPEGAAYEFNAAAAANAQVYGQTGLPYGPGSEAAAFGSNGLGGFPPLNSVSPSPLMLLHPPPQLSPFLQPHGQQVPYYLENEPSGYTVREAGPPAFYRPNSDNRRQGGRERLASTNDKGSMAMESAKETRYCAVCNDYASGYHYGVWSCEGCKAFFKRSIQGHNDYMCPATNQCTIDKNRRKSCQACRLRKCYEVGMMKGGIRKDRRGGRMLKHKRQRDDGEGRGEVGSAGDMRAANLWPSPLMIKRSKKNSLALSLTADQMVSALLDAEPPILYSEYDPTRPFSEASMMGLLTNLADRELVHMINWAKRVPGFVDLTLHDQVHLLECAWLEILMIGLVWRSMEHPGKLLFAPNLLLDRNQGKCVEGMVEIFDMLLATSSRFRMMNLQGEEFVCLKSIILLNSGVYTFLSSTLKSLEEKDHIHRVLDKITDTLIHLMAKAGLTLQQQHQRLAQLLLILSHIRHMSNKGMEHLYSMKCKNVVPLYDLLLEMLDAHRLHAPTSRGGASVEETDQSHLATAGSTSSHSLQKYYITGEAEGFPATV
Procedure, shortened: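 Screening used a UAS-driven beta-lactamase reporter integrated into HEK293 cells expressing ER-alpha, stimulated with 17beta-estradiol alongside test compounds over 18 hr at 37C; signal came from LiveBLAzer B/G FRET fluorescence.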

[6] = molecular target: Estrogen receptor (Homo sapiens) (UniProt P03372); assay: qHTS assay to identify small molecule agonists of the estrogen receptor alpha (ER-alpha) signaling pathway (AID 743075; calls by dose curve; further: potency means the concentration at half of the fitted maximal effect)
[7] = molecular target: Estrogen receptor (Homo sapiens) (UniProt P03372); assay: qHTS assay to identify small molecule agonists of the estrogen receptor alpha (ER-alpha) signaling pathway using the BG1 cell line (AID 743079); further: nearly all actives have a fitted effect of over 20% in size; further: potency means the concentration at half of the fitted maximal effect
[8] = qHTS assay to identify small molecule antagonists of the estrogen receptor alpha (ER-alpha) signaling pathway using the BG1 cell line (AID 743080; calls by dose curve;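 further: BG1 cells stimulated with 17beta-estradiol alongside compound; series mostly up to about 70 µM; nearly all actives have a fitted effect of over 25% in size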)
Procedure, shortened: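 BG1-Luc-4E2 cells (endogenous full-length ER-alpha, 4xERE luciferase) hormone-starved 5 days in charcoal-stripped FBS, plated 4,000/well for 24 h, then compound plus 17beta-estradiol for 21.5 h at 37 C; ONE-Glo luminescence read.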

[9] = qHTS assay to identify small molecule antagonists of the thyroid receptor (TR) signaling pathway (AID 743065); further: series mostly up to about 70 µM; nearly all actives have a fitted effect of over 55% in size
Procedure, shortened: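 GH3.TRE-Luc rat pituitary cells carrying two TR response elements driving luciferase were plated for 4 h, given compound plus 1 nM T3 (final), and incubated 23.5 h at 37 C. ONE-Glo luminescence measured reporter inhibition; CellTiter-Fluor fluorescence tracked cytotoxicity.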

Measured: Potency

CN1CCN(C2=Nc3ccccc3Sc3ccc(Cl)cc32)CC1
inactive: [2] | [3] | Aromatase (Homo sapiens)
active: [1] 13.3 µM

CN(C)C/C=C(/c1ccc(Br)cc1)c1cccnc1
active: [1] 10.6 µM
inactive: [4] | [2] | Aromatase (Homo sapiens)

CCCCOC(=O)/C=C\C(=O)OCCCC
not listed: [9]
inactive: all other assays above

CC(C)CC=O
not listed: [1]
inactive: all other assays above

CCCCCCCCCO
not listed: [1]
inactive: all other assays above

O=S1(=O)c2cccc3cccc(c23)N1CCCN1CCN(c2ccc(F)cc2)CC1
inactive: [1] | [4] | [6] | [3] | Aromatase (Homo sapiens)

CC(C)(C)c1cc(O)c(C(C)(C)C)cc1O
active: [1] 48.6 µM | [5] 43.6 µM [inconclusive] | Aromatase (Homo sapiens) 21.7 µM
inactive: [2] | [6] | [3]

O=c1[nH]cnc2ccccc12
not listed: [1]
inactive: all other assays above

C=C(C)C(=O)OCCN(C)C
not listed: [1]
inactive: all other assays above

OCC1CC2CC1C1CCC(CO)C21 (configuration not stated)
not listed: [1]
inactive: all other assays above

CCCCOc1cc(C(=O)OCCN(CC)CC)ccc1N
not listed: [9]
inactive: all other assays above

Cc1occc1S
not listed: [4] | [9]
inactive: all other assays above

CN(C)CCCNCCCN
inactive: [1] | [5] | [2] | [8] | [3] | Aromatase (Homo sapiens)

CC[C@@H]1C[C@H](N(Cc2cc(C(F)(F)F)cc(C(F)(F)F)c2)C(C)=O)c2cc(C(F)(F)F)ccc2N1C(=O)OC(C)C
not listed: [1] | [3] | Aromatase (Homo sapiens)
inactive: all other assays above

NC[C@H]1O[C@H](O[C@H]2[C@H](O)[C@@H](O[C@H]3O[C@H](CO)[C@@H](O)[C@H](N)[C@H]3O)[C@H](N)C[C@@H]2N)[C@H](O)[C@@H](O)[C@@H]1O
inactive and 1.89 µM (active): [1]
inactive: [4] | [2] | [8] | [3] | Aromatase (Homo sapiens)

O=C(O)Cc1sc(-c2ccccc2)nc1-c1ccc(Cl)cc1
not listed: [5] | [9]
inactive: all other assays above

COCCCCCCCCOCCC[Si](C)(O[Si](C)(C)C)O[Si](C)(C)C
active: Aromatase (Homo sapiens) 19.3 µM
inactive: [1] | [4]

CCN(CC)CCOC(=O)C1(c2ccccc2)CCCC1
not listed: [1]
inactive: all other assays above

CCCCCCOC(=O)CCC
inactive: [1] | [3] | Aromatase (Homo sapiens)

CCCCCCCCC(CO)CCCCCC (configuration not stated)
not listed: [1]
inactive: all other assays above

Oc1ccc2c(c1)OCO2
inactive: [1] | [4] | [2] | [8] | [3] | Aromatase (Homo sapiens)

Cc1cc(O)ccc1N
active: [1] 30.8 µM | Aromatase (Homo sapiens) 54.8 µM
inactive: [5] | [2] | [6] | [7] | [3]

CCCCCOC(=O)c1ccc(O)cc1
active: [5] 62.4 µM [inconclusive] | [6] 55.6 µM [inconclusive] | [7] 17.4 µM
inactive: [1] | [4] | [2] | [3]

O=[N+]([O-])c1cccc(Cl)c1Cl
not listed: [4] | [9]
inactive: all other assays above

ClC(Cl)(Cl)c1ccc(C(Cl)(Cl)Cl)cc1
not listed: [1] | Aromatase (Homo sapiens)
inactive: all other assays above
